Compound activity: PubChem BioAssay, National Center for Advancing Translational Sciences (NCATS)
Hits are enriched below; roughly 14% of the tested compounds scored in any of these assays.
Pf growth 96h: inhibits malaria parasite growth, 96 h | AID 504834 | P. falciparum luciferase reporter growth, 96 h | Potency, µM (doses to about 28.7 µM), inactives show top-dose activity change, negative = inhibition, hits mostly inhibitors | 6.9% of 320,000 active; further: potency means the concentration at half of the fitted maximal effect
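Infected RBCs, 2% Hct / 0.05% parasitemia final; luciferase-reporter P. falciparum; cpd 96 h, 37 C, 5% CO2; luciferase detection reagent; luminescence.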
Lassa entry inh: inhibitors of Lassa virus binding or cell entry; AID 540256; Lassa virus pseudotype entry inhibition, cell reporter; 1.2% of 300,000 active; Potency, µM (doses to about 37.9 µM), inactives show at the top dose activity change, negative = inhibition, hits mostly inhibitors; calls by dose curve; tested in HEK293 cells; further: potency means the concentration at half of the fitted maximal effect; nearly all actives have a fitted effect of over 50% in size
Pf growth 48h: P. falciparum growth inhibition at 48 hours (one generation) | P. falciparum luciferase growth in erythrocytes, 48 h | Potency, µM (top dose mostly 28.7 µM), for the others: at the top dose activity change, negative = inhibition, usual class: inhibitors | 5.9% of 310,000 active; further: potency means the concentration at half of the fitted maximal effect
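Read-out is firefly luciferase luminescence from an integrated reporter in P. falciparum, so falling signal marks reduced parasite growth. Infected erythrocytes were at 2% hematocrit and 0.1% parasitemia (final) in Albumax-supplemented RPMI 1640.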
HCMV antiviral: inhibitors of human cytomegalovirus | HFF cells, HCMV-luciferase reporter, 72 h; active compounds read low | activity change, negative = inhibition, % at 57.5 µM | 4.5% of 410,000 active | AID 1259415; in the data active means activity change below about -60%; inconclusive means no clear call, values can overlap the other calls; inactive means above about -39%
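Human foreskin fibroblasts infected with luciferase-reporter HCMV at MOI 1 PFU/cell, compounds at two doses. Luciferase measured 72 h post infection; normalized to buffer-only basal and Salinomycin (10uM) controls.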
MARV entry inh: Marburg virus entry inhibition | 1.8% of 300,000 active | Marburg virus pseudotyped entry inhibition, cell reporter | Potency, µM (top dose mostly 37.8 µM), for the others: at the top dose activity change, negative = inhibition, hits mostly inhibitors | AID 540276; calls by dose curve; tested in HEK293 cells; further: potency means the concentration at half of the fitted maximal effect
HCV inh: HCV inhibition. Huh7.5.1 HCVcc-Cre infection, luciferase reporter, 44 h. Potency, µM (series often up to 41.8 µM), for the others: at the highest dose activity change, negative = inhibition, most hits filed as inhibitors. 3.4% of 340,000 active. AID 651820; further: potency means the concentration at half of the fitted maximal effect
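Infectious HCV cell culture screen: compound-treated cells (1,000/well, pre-plated 4 h) are infected with HCVcc-Cre at roughly 0.5 moi and grown 44 h. Infection is quantified by luciferase signal after 15 min substrate incubation at room temperature.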
* hit, by the source's call; u = inconclusive; x = not tested or not shown; [ ] = remark or other dose. Unless noted, the call rests on the fitted dose curve; in most records, active means well fitted inhibition curve with a large enough effect; inconclusive means small, poorly fitted or top-dose-only effect, or another doubt; inactive means no such curve, though single readings can be large or run the other way. On the % scale 0 is the no-effect control and ±100 the full control effect.

SMILES	Pf growth 96h	Lassa entry inh	Pf growth 48h	HCMV antiviral	MARV entry inh	HCV inh
CCNc1nc(NCC)nc(N(C)/N=C/c2ccco2)n1	1.47µM*	x	u	-22.6	x	-15.8%
O=C(CN1CCCC1)Nc1ccc(-c2nc3cc(NC(=O)CN4CCCC4)ccc3o2)cc1	u	u	2.33µM*	-100.0*	u	u
CCn1cc(-c2n[nH]c(=S)n2-c2ccc(C)cc2Br)c(=O)c2ccc(C)nc21	30.2%	x	21.2%	17.1	x	-0.8%
CCc1cc2c(nc1CC)CCCN2S(=O)(=O)c1ccc(C#N)cc1	x	x	x	24.3	x	x
COc1ccccc1N1CCN(S(=O)(=O)c2c(C)sc3ncn(CC(=O)Nc4ccc(C)cc4Br)c(=O)c23)CC1	x	9.7%[46.1 µM]	x	-17.1	-9.9%[46.1 µM]	x
CC(C)CCNC(=O)C1CCCN(S(=O)(=O)c2ccc3c(c2)CC(C)N3C(=O)C2CC2)C1 (stereo not drawn)	-30.5%	x	0.0%	-4.5	x	-18.0%
Cc1ccc(CCNC(=O)c2ccc(CS(=O)(=O)c3ccc(Cl)cc3)o2)cc1	x	-23.9%[46.1 µM]	x	14.0	x	x
Cc1ccc(S(=O)(=O)NCc2ccc(N3CCN(C(=O)OC(C)(C)C)CC3)cc2)cc1	4.15µM*	-14.7%[46.1 µM]	13.1µM*	-67.7*	-13.1%[46.1 µM]	u
COc1cc(N2CCCC2)c(OC)cc1/C=C(/C#N)c1ccc(F)cc1	-26.3%	u	10.4µM*	u	u	u
CCOc1ccc(NC(=S)N2CCN(S(=O)(=O)c3ccc(C)cc3)CC2)cc1	u	-6.0%	u	-32.9	-20.4%	-1.3%
O=C(CSc1nccc(=O)[nH]1)NC1CCCCCC1	x	-5.6%	x	1.2	-13.3%	11.0%
Cc1ccccc1NC(=O)Nc1cccs1	u	2.4%	-11.8%	-1.7	-10.4%	-13.9%
Cc1cccc(CNC(=O)c2sc(=O)n(Cc3ccc(S(C)(=O)=O)cc3)c2C)c1	x	x	x	-68.7*	x	x
O=C(Cn1cc(SCc2c(F)cccc2Cl)c2ccccc21)N1CCCCC1	x	4.8%[46.1 µM]	x	124.2	x	x
CCn1cc(SCC(=O)NC2CCCC2)c2ccccc21	u	7.1%	7.38µM*	u	17.3%	-21.0%
O=C(Nc1ccc(N2CCOCC2)c(Cl)c1)c1ccc(Cl)cc1	10.4%	-10.5%	0.0%	u	2.0%	10µM*
C[C@H]1[C@@H](NS(=O)(=O)c2ccc([N+](=O)[O-])cc2)CC[C@@]23CCCN2C(=O)CCC[C@@H]13	x	x	x	-20.9	x	x
CCNC(=S)N=Nc1c(O)[nH]c2ccc([N+](=O)[O-])cc12	6.57µM*	-12.5%	u	-14.9	-21.3%[46.1 µM]	-14.5%
Cc1ccc(N(CC(=O)NCCSc2ccccc2)S(=O)(=O)c2ccc(F)cc2)cc1	x	-12.8%[46.1 µM]	x	-64.9*	x	x
COc1cc(NC(=O)COc2ccc(F)cc2)nc(OC)n1	13.1µM*	7.9%	11.7%	-16.4	-0.7%	6.8%
Cc1ccccc1CN1CCCC(C(=O)Nc2ccccc2Oc2cccnc2)C1 (stereo not drawn)	3.1%	x	2.62µM*	-24.9	x	-9.3%
CC(=O)c1cnc2nc(SCc3ccc(Cl)cc3)nn2c1C	-12.3%	-12.3%	-21.6%	4.0	-13.3%	u
CCNC(=S)N=Nc1c(O)n(Cc2ccc(Cl)cc2)c2ccccc12	u	u	u	16.9	u	u
CCCc1nc2ccc(NC(C)=O)cc2c(=O)n1Cc1ccc(Cl)cc1	36.1%	6.3%	129.4%	-3.1	u	-9.1%
Cc1ccc(NC(=O)C2CCN(S(=O)(=O)c3ccc4c(c3)CC(C)N4C(=O)C3CCC3)CC2)nc1 (stereo not drawn)	u	u	u	-86.0*	u	8.91µM*
O=C(CCCn1c(=O)c2cccn2c2ccc(F)cc21)NCc1ccc(Cl)cc1	x	-4.6%[46.1 µM]	x	-13.4	x	x
COc1ccc(NC(=O)CN(c2ccc(C)cc2)S(=O)(=O)c2cccs2)cc1	x	-2.3%[46.1 µM]	x	3.7	-14.6%[46.1 µM]	x
CN(C)Cc1c(C(=O)N/N=C/c2ccccc2OCc2c(F)cccc2Cl)nnn1-c1nonc1N	u	u	-23.2%	u	u	14.5%
O=C1c2cccc3c([N+](=O)[O-])ccc(c23)C(=O)N1c1nccs1	21.5%	u	11.3%	-94.8*	u	u
COc1cc(Br)cc2cc(C(=O)N3CCOCC3)c(=O)oc12	3.29µM*	-3.6%[46.1 µM]	39.4%	4.3	4.7%[46.1 µM]	17.1%
